Assay [1] in a line: qHTS assay for small molecules that induce genotoxicity in human embryonic kidney cells expressing luciferase-tagged ATAD5 (AID 651632). Note: nearly all actives have a fitted effect of over 15% in size. A digest of the protocol: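 Increased luciferase signal from ATAD5-tagged reporter cells indicates DNA-damage-driven ATAD5 induction. HEK293T cells are treated for 16 hr at 37C before detection with Amplite.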
(Quantitative high-throughput screening tests each substance at several concentrations.)

Assay [2] is described as follows: qHTS assay to test for compound auto fluorescence at 590 nm (red) in HepG2 cells (AID 720674). In a few lines:
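1 hr compound incubation on HepG2 cells, 37 C, 5% CO2; plate read ex 540 nm / em 590 nm; intensities reported as Rose Bengal sodium equivalents.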

Assay [3] is described as follows: qHTS assay to test for compound auto fluorescence at 535 nm (green) in HepG2 cells (AID 720675). Note: potency is the fitted concentration of half-maximal effect.
The nature of assay [4]: qHTS assay to test for compound auto fluorescence at 460 nm (blue) in HEK293 cells (AID 720678). In a few lines: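 Blue-channel (Ex/Em 405/460 nm) intensity measured in HEK293 cultures after overnight compound exposure at 37C; signal expressed relative to triamterene. Cells plated 2,000 per well in 10% dialyzed FBS medium and allowed 4-5 hr to attach.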
Assay [5] is described as follows: qHTS assay to test for compound auto fluorescence at 590 nm (red) in HEK293 cells (AID 720679). In a few lines: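 Red-channel autofluorescence (Ex/Em 540/590 nm; Rose Bengal sodium reference) was measured after overnight 37C, 5% CO2 exposure of attached HEK293 cells, 2,000 per well in medium with 10% dialyzed FBS.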
The nature of assay [6]: qHTS assay to test for compound auto fluorescence at 460 nm (blue) in HEK293 cell free culture (AID 720681). A digest of the protocol: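 Blue fluorescence (Ex 405/Em 460 nm, triamterene-equivalent) was read immediately after pin transfer of compound or DMSO into medium (DMEM, 10% FBS) without cells.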
Assay [7] in a line: qHTS assay to test for compound auto fluorescence at 535 nm (green) in HEK293 cell free culture (AID 720682). Note: potency is the fitted concentration of half-maximal effect. A digest of the protocol: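 Using fluorescein as calibrant, autofluorescence was quantified at 485/535 nm in cell-free DMEM containing 10% FBS after pintool addition of compound or vehicle.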
Assay [8] in a line: qHTS assay to test for compound auto fluorescence at 590 nm (red) in HEK293 cell free culture (AID 720683). A digest of the protocol: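 Red-channel autofluorescence of compounds in culture medium (DMEM, 10% FBS), no cells, measured at 540/590 nm. Rose Bengal sodium is the reference fluorophore for equivalence.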
Assay [9] in a line: qHTS assay to test for compound auto fluorescence at 590 nm (red) in HepG2 cell free culture (AID 720684). A digest of the protocol: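 Steps: dispense MEM/10% FBS medium, no cells; pin compound or DMSO vehicle; read red channel, Ex/Em 540/590 nm. Output given as Rose Bengal sodium equivalents.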
Assay [10] in a line: qHTS assay to test for compound auto fluorescence at 460 nm (blue) in HepG2 cell free culture (AID 720685). In a few lines: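 Compound (23 nL) or DMSO pinned into cell-free MEM with 10% FBS; blue fluorescence read at 405/460 nm excitation/emission, expressed as auto-fluorescence equivalency to triamterene.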
Assay [11] is described as follows: qHTS assay to test for compound auto fluorescence at 535 nm (green) in HepG2 cell free culture (AID 720686). Note: potency is the fitted concentration of half-maximal effect.
Assay [12] in a line: qHTS assay to test for compound auto fluorescence at 460 nm (blue) in HepG2 cells (AID 720687). A digest of the protocol:
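Blue-channel autofluorescence (Ex/Em 405/460 nm, triamterene-equivalent) was measured after 1 hr compound exposure at 37 C, 5% CO2. Cells were HepG2, plated overnight at 37 C in MEM plus 10% FBS.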

Assay [13] deals with Glucocorticoid receptor (Homo sapiens) (UniProt P04150). The assay is described as follows: qHTS assay to identify small molecule agonists of the glucocorticoid receptor (GR) signaling pathway (AID 720691; active = well fitted activation curve with a large enough effect in the signal ratio in the repeat runs, not every such curve was filed as active; the % refers to the signal ratio; note: potency is the fitted concentration of half-maximal effect). In a few lines: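 Agonist mode in a HeLa line carrying a GRE-controlled beta-lactamase reporter. Compounds act for 18 h at 37 C before a 2 h room-temperature FRET substrate step and fluorescence reading.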
Glucocorticoid receptor (Homo sapiens), sequence (P04150 whole entry, looked up): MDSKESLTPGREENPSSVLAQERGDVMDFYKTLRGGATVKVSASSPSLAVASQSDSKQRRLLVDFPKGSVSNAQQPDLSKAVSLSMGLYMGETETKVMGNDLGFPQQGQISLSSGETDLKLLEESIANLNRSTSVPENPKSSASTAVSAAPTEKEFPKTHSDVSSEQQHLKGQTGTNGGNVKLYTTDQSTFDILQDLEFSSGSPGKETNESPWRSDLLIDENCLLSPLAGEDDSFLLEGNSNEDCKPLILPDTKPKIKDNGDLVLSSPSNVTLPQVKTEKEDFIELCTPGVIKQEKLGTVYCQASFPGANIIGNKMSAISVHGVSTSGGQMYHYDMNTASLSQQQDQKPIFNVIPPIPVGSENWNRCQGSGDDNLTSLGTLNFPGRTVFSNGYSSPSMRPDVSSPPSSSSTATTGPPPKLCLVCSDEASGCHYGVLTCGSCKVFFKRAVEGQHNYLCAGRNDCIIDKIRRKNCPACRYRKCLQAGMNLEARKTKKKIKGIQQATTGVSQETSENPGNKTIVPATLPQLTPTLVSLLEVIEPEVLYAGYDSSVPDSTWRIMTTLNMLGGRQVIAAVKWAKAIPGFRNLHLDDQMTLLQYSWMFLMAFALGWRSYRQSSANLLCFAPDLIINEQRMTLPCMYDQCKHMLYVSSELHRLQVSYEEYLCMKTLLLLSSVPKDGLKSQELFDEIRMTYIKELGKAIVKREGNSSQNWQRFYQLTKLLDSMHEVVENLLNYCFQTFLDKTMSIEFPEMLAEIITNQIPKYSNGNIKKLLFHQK

Assay [14] in a line: qHTS assay for small molecules that induce genotoxicity in human embryonic kidney cells expressing luciferase-tagged ATAD5 - cell viability (AID 651634; calls by dose curve; note: nearly all actives have a fitted effect of over 25% in size). In a few lines: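 Cytotoxicity counterscreen in HEK293T cells bearing an ATAD5-luciferase reporter: live-cell protease activity measured by CellTiter-Fluor fluorescence after 15.5 hr compound exposure.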
The nature of assay [15]: qHTS assay for small molecule disruptors of the mitochondrial membrane potential - cell viability (AID 720634; calls by dose curve;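 note: human HepG2 liver cancer cells; series mostly up to about 83 µM; nearly all actives have a fitted effect of over 20% in size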). A digest of the protocol: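 After overnight attachment at 37 C, HepG2 cells received compound or DMSO vehicle for 1 hr. Viability is then taken from ATP-driven luminescence following a 30 min room-temperature CellTiter-Glo step.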
Assay [16] is described as follows: qHTS assay to test for compound auto fluorescence at 535 nm (green) in HEK293 cells (AID 720680).
Assay [17] can be described thus: qHTS assay for small molecule disruptors of the mitochondrial membrane potential (AID 720635). Note: potency is the fitted concentration of half-maximal effect. In a few lines: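 Mitochondrial membrane potential tracked with Mito-MPS dye, red aggregates (ex 540/em 590 nm) against green monomers (ex 490/em 535 nm). Compound treatment 1 hr at 37C, dye 30 min in HepG2.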
Assay [18] concerns the target Glucocorticoid receptor (Homo sapiens) (UniProt P04150). The assay is described as follows: qHTS assay to identify small molecule antagonists of the glucocorticoid receptor (GR) signaling pathway (AID 720692; active = well fitted inhibition curve with a large enough effect in the signal ratio in the repeat runs, not every such curve was filed as active; the % refers to the signal ratio; note: potency is the fitted concentration of half-maximal effect). A digest of the protocol:
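Cells plated, rested 4 h at 37 C/5% CO2; compounds in DMSO pin-transferred; dexamethasone added to 5 nM final; 18 h at 37 C; B/G FRET substrate added, 2 h room temperature; fluorescence measured.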

Assay [19] in a line: qHTS assay for small molecule agonists of the p53 signaling pathway - cell viability (AID 651633; calls by dose curve;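 note: p53RE-bla HCT reporter cells with a stable beta-lactamase p53 reporter; series mostly up to about 83 µM; nearly all actives have a fitted effect of over 30% in size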). In a few lines: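 Viability counter-read: CellTiter-Glo luminescence (30 min, room temperature) in the same p53RE-bla plates. These plates had been exposed to compounds for 16 h at 37 C.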

Several values for one entry are separate records, joined by “and”; a condition that tells them apart may be missing. Equal entries are not always repeated. Records with an inconclusive call do not appear. A structure can be active in one record and inactive in another. Activity calls are given as the source filed them. Unless noted, calls come from the whole dose curve; as a rule, active = well fitted curve in the direction sought with a large enough effect in the repeat runs; inconclusive = weak or mixed curves; inactive = no such curve, though single readings can be large; an effect the other way counts as inactive or inconclusive.
% is set by controls: 0 for no effect and ±100 for the full control effect; tags give direction and shape of the fitted curve or compound fluorescence and quenching.

With `CCC(C)(C)C(=O)O[C@H]1C[C@@H](C)C=C2C=C[C@H](C)[C@H](CC[C@@H]3C[C@@H](O)CC(=O)O3)[C@H]21`, the Potency result in assay [1], in assay [3], in assay [4], in assay [6], in [7] and in assay [10] was “inactive” in each case. In addition, the Potency result in [11] and in assay [12] was “inactive” throughout. In addition, the result in [2], in [5], in [8] and in assay [9] was inactive. Further, in assay [13], the Potency is 6.44 µM (active) and inactive.

Take `CCCCN(CCO)CCCC`: the Potency result in assay [1], in assay [14], in assay [15], in assay [3], in [4] and in assay [16] was “inactive” in each case. Besides, the Potency result in [6], in [7], in assay [10], in assay [11] and in [12] was “inactive” throughout. Also, the compound was called inactive in assay [5], in assay [8] and in [9].

On to `COc1nc(C)nc(Cl)c1NC1=NCCN1`, for which the Potency result in assay [1], in assay [14], in [15], in assay [17], in assay [13] and in [18] was “inactive” throughout. Further, the fluorescence, relative to Rose Bengal in [2] was 0.0093% [at 18.6 µM] (inactive). The fluorescence, % of fluorescein control was -0.17% [at 18.6 µM] (inactive) in assay [3] and 0.0146% [at 18.6 µM] (inactive) in assay [11]. Besides, the fluorescence, % of triamterene in assay [4] was 0.0425% [at 18.6 µM] (inactive). In addition, the fluorescence, % of fluorescent control in assay [5] is -0.0076% [at 18.6 µM] (inactive); in [6] it was 0.165% [at 18.6 µM] (inactive); in [10] it was 0.0137% [at 18.6 µM] (inactive); in [12], 0.0089% [at 18.6 µM] (inactive). In assay [7], the activity change was 0.0521% [at 18.6 µM, stronger effect = higher value] (inactive). For the same compound, the fluorescence, % of Rose Bengal in assay [9] was 0.527% [at 18.6 µM] (inactive).

With `O=C1OC2(c3ccc(O)cc3Oc3cc(O)ccc32)c2ccccc21`, the Potency result in assay [1], in assay [15], in [4], in [10] and in assay [12] was “inactive” throughout. Moreover, the Potency is 84.1 nM (active) and 61.1 nM (active) in [17]; 3.16 µM (active) and 2.51 µM (active) and 3.98 µM (active) in assay [3]; 3.55 µM [fluorescent] (active) and 3.98 µM [fluorescent] (active) in assay [7]; 3.16 µM [fluorescent] (active) and 2.82 µM [fluorescent] (active) and 3.55 µM [fluorescent] (active) in [11]. Also, the result in assay [2], in assay [5], in [8] and in assay [9] was inactive.

Turning to `CCCCCC(=O)O[C@]1(C(C)=O)CC[C@H]2[C@@H]3CCC4=CC(=O)CC[C@]4(C)[C@H]3CC[C@@]21C`, the Potency entry in [1], in assay [14], in assay [15], in [3], in [4] and in assay [16] was “inactive” throughout. Besides, the Potency result in assay [6], in assay [7], in [10], in assay [11], in assay [12] and in assay [13] was “inactive” in each case. For the same compound, the Potency is 11.9 µM (active) and 15.2 µM (active) in [17]; 268 nM (active) and 194 nM (active) in assay [18]. The compound was classed as inactive in [5], in [8] and in assay [9].

With `Clc1ccc2c(c1)C(N1CCNCC1)=Nc1ccccc1O2`, the Potency entry in [1], in [19], in assay [15], in assay [3], in [4] and in [6] was “inactive” in each case. Besides, the Potency entry in [7], in assay [10], in [11], in assay [12] and in assay [13] was “inactive” each time. The call in [2], in assay [5], in [8] and in [9] was inactive. The Potency in assay [18] was 19 µM (active) and inactive.

Values taken from PubChem BioAssay (Tox21).
